Our source for the survival values is PubChem BioAssay AID463173 (ICCB-Longwood Screening Facility, Harvard Medical School, 2010).

SMILES strings stand for the structures. Among all 52,000 compounds or so, about 4,300 (8.3%) were called active. The sample holds actives, similar compounds and a random draw of the others, so the mix is not that of the screen. Unmarked numbers belong to inactive results. Rule as the data show it: active = survival mostly below about 52% (no sharp cut-off); inactive = mostly above about 56%.

This experiment deals with DeltatarO mutant. Kind of experiment: growth inhibition of S. aureus wild type versus tarO mutant, primary screen, teichoic acid synthesis inhibitors, RN4220, OD600 (AID 463173). The settings on record: OD600, 18 h, hits give low values, screened at 18.75 µg/mL (by protocol).
Take `CC1CCC(NC(=O)c2ccc3c(c2)N(Cc2ccccc2)C(=O)c2ccccc2S3(=O)=O)CC1` (stereo not drawn): the survival was 115%.

As for `CC(=O)C1=C(c2cccc([N+](=O)[O-])c2)N(C(C)=O)n2c(nnc2-c2ccc(C)cc2)S1`, the survival was 89%.

`CCOc1ccccc1N(CC(=O)N1CCc2ccccc2C1)S(=O)(=O)c1ccccc1`: the survival is 37% (active).

Turning to `CC(C)Oc1ccc(CN2CCc3nc(Nc4ccc5c(c4)OCCO5)ncc3C2)cc1`, the survival was 77%.

`CCN(c1ccccc1)c1nnc(NC(=O)Nc2ccc(Br)c(C)c2)s1`: the survival was 89%.

Regarding `CCCCNc1oc(-c2ccc(COc3ccccc3C)o2)nc1C#N`, the survival is 112%.

Regarding `O=S(=O)(c1ccccc1)n1nc(-c2ccc(Cl)cc2)nc1NCc1ccc(F)cc1`, the survival is 53%.

`CCCCN(CC)C(=O)c1ccc2c(c1)NC(=O)c1ccccc1S2`: the survival is 104%.

Turning to `CCc1ccc(Nc2ncnc3sc4c(c23)CCCC4)cc1`, the survival was 72%.

With `Cc1cc(C)cc(OC(=O)c2cc(-c3ccc4c(c3)OCCO4)on2)c1`, the survival is -2% (active).

`Cc1ccc(S(=O)(=O)NCCc2cn3ccsc3n2)cc1`: the survival is 64%.

On to `Cc1nn(CC(=O)Nc2cccc(C(F)(F)F)c2)c(=O)c2nn(-c3ccccc3)c(C)c12`, for which the survival is 75%.

`CCN(CC)S(=O)(=O)c1nnc(NC(=O)c2ccc(Br)cc2)s1`: the survival is 44% (active).

Consider `O=C(NCc1ccccc1Cl)c1ccc2c(c1)NC(=O)C(CS(=O)(=O)Cc1ccc(F)cc1Cl)N2` (stereo not drawn), for which the survival was 81%.

`COc1ccccc1N1CCN(C(=O)c2c3c(nc4ccccc24)C(=O)N(C2CCCCC2)C3)CC1`: the survival is 94%.

`Cc1ccc(NC(=O)Cn2ccn(Cc3ccc(Cl)cc3)c(=O)c2=O)cc1C`: the survival was 111%.

For the molecule `COc1ccc(-c2noc(CNC(=O)COc3cccc(C)c3C)n2)cc1`, the survival is 51%.

For `Cc1cc(C)cc(NC(=O)c2cc(S(=O)(=O)NCCC3=CCCCC3)ccc2F)c1`, the survival is 67%.

For the molecule `Cc1cccc(Cn2cc(S(=O)(=O)c3cccc(Cl)c3)c(=O)c3cc(F)c(N4CCOCC4)cc32)c1`, the survival was 85%.

Regarding `Cc1cc(C)cc(-n2c(SCC(N)=O)nc3c(oc4ccccc43)c2=O)c1`, the survival was 97%.

In the case of `Cc1ccccc1CNC(=O)CN1C(=O)C2CCCCN2c2ccc(C(=O)N3CCCC3)cc21` (stereo not drawn), the survival was 76%.

Regarding `Cc1ccc(Oc2c(C(F)(F)F)oc3cc(OCC(=O)NC4CCCCC4)ccc3c2=O)cc1`, the survival is 46% (active).

With `N#Cc1nc(-c2ccc(COc3ccccc3)o2)oc1N1CCCCC1`, the survival is 48%.

On to `Cc1c(Cl)cccc1NC(=O)c1ccc(NC(=O)N2CCSc3ncccc32)cc1`, for which the survival is 72%.

As for `CCOC(=O)c1cc2c(=O)n3ccccc3nc2n(CCOC)c1=NC(=O)c1cc2ccccc2o1`, the survival was 58%.

As to `CCOc1cc(CN2CCN(S(=O)(=O)c3ccc(C)cc3)CC2)ccc1OC`, the survival is 171%.

Consider `O=C(NCCO)c1ccc(-c2nnc(Nc3ccc(OC(F)(F)Cl)cc3)c3ccccc23)cc1`, for which the survival is 72%.

With `O=S(=O)(c1ccccc1)c1cccc(S(=O)(=O)N2CCCC2)c1`, the survival was 86%.

As to `COc1ccc(OC)c(CNC(=O)c2ccc(NC(=O)c3nsc4ccccc34)cc2)c1`, the survival was 80%.

Turning to `Cc1cccc(-c2nc3c4ccccc4nc(NCc4ccc(F)cc4)n3n2)c1`, the survival is 84%.

Take `CCC(=O)Nc1ccccc1-c1nc2ccccc2n(CC(=O)c2ccc(Cl)cc2)c1=O`: the survival is 35% (active).

With `Cn1c(=O)n(C)c2cc(N3CCCCC3)c(NC(=O)c3ccc(Cl)cc3)cc21`, the survival is 74%.

On to `O=C(CSc1nnc(Cc2ccccc2)n1Cc1ccccc1)NCc1ccco1`, for which the survival was 63%.

With `COc1ccc(CN2COc3ccc4c(-c5ccc(OC)cc5)cc(=O)oc4c3C2)cc1`, the survival was 65%.

For `COc1cccc(-n2c(=O)c3c(C)c(C(=O)N(C)C)sc3n(Cc3cccc(C)c3)c2=O)c1`, the survival was 37% (active).

Turning to `CCCN(C(=O)c1c(C)oc2ncnc(N3CCOCC3)c12)c1ccc(Cl)c(Cl)c1`, the survival is 46%.

On to `N=C(N=Nc1c(O)n(Cc2ccccc2)c2ccccc12)SCC(=O)Nc1ccccc1`, for which the survival is 23% (active).

On to `Cc1cccc(C)c1NC(=O)CSc1nc2ncccc2o1`, for which the survival was 79%.

Take `CCN1CCN(c2oc(-c3ccc(COc4ccccc4C)o3)nc2C#N)CC1`: the survival is 82%.

For the molecule `COc1cccc(NC(=O)c2cn(C3CCCCC3)c(=O)c3c2c2ccccc2n3C)c1`, the survival was 75%.

With `CN(C)CCCNc1cc(N2CCN(C3CCCCC3)CC2)c2noc3c2c1C(=O)c1ccccc1-3`, the survival was 51%.

Turning to `Oc1ccc(-c2nc3ccc(Cl)cn3c2Nc2ccc3c(c2)OCO3)cc1`, the survival is 106%.

In the case of `CCc1nn2c(=O)cc(COC(=O)c3ccc(NC(=O)CCc4ccccc4)cc3)nc2s1`, the survival was 99%.

For `Cc1ccc(CSc2n[nH]c(-c3ccccc3O)n2)cc1`, the survival was 62%.

On to `O=C(c1cc(-c2ccc(O)cc2)on1)N1CCN(c2ccccc2)CC1`, for which the survival is 96%.

As for `COC(=O)c1ccc(NC(=O)N2CCN(c3nnc(C)c4c(C)n(-c5ccccc5)nc34)CC2)cc1`, the survival was 65%.

With `COc1ccc(S(=O)(=O)N(CC(=O)NCCc2ccccc2)c2ccc(Cl)cc2)cc1`, the survival was 83%.

Regarding `Cc1cc(N2CCN(c3cccc(C(F)(F)F)c3)CC2)n2nc(-c3ccccc3C)nc2n1`, the survival is 2% (active).

As to `CCC1Oc2ccc(C)cc2N(CC(=O)N(Cc2ccc3c(c2)OCO3)CC2CCCO2)C1=O` (stereo not drawn), the survival was 96%.

`COc1ccc(N(C)C(=O)CCn2cnc3onc(-c4ccc(F)cc4)c3c2=O)c(OC)c1`: the survival was 92%.

Turning to `O=C(NCc1ccc(F)cc1)c1ccc2c(c1)N(Cc1ccc(F)cc1Cl)C(=O)CS2`, the survival was 57%.

Regarding `Cc1cccc(N2CCN(C(=O)c3nn(C)c4c3CS(=O)(=O)c3ccccc3-4)CC2C)c1` (stereo not drawn), the survival is 71%.

For the molecule `CCCSc1ncc(Cl)c(C(=O)Nc2sc3c(c2C(N)=O)CCCC3)n1`, the survival is 46% (active).

Turning to `O=C(CNC(=O)c1ccc(Cl)cc1)OCc1cc(=O)n2ccsc2n1`, the survival was 72%.

For `Cc1ccc2nc(NC(=O)CSc3nccn3Cc3ccc(Cl)cc3)sc2c1`, the survival was 96%.

As for `CCN(CC)S(=O)(=O)c1nnc(NC(=O)c2ccc(C)cc2)s1`, the survival is 63%.

In the case of `CC1CCc2c(sc3nnn(CC(=O)Nc4cccc(C(F)(F)F)c4)c(=O)c23)C1` (stereo not drawn), the survival is 70%.

In the case of `COc1ccccc1N1CCN(c2ncnc3c2cnn3C)CC1`, the survival is 83%.

Take `Cc1ccc(S(=O)(=O)c2cn(Cc3ccccc3)c3cc(N4CCCC4)c(F)cc3c2=O)cc1`: the survival was 71%.

On to `COC(=O)CN1C(C(=O)c2ccccc2)=C(OC(=O)c2ccccc2)c2ccccc2S1(=O)=O`, for which the survival is 49%.

With `CC(C)(C)OC(=O)N1CCC(c2c(C(=O)NCc3cccs3)cnn2-c2cccc(F)c2)CC1`, the survival was -5% (active).

`Cc1[nH]c2ccccc2c1Cc1nnc(SCC(N)=O)n1Cc1ccco1`: the survival was 99%.

For `O=C(CN1C(=O)COc2ccc(S(=O)(=O)N3CCCCCC3)cc21)Nc1cccc(Cl)c1`, the survival is 60%.

For the molecule `CCC(Oc1ccccc1)C(=O)Nc1nnc(S(=O)(=O)N(CC)CC)s1` (stereo not drawn), the survival is 104%.

Regarding `CCC(C)(C)NC(=O)C1CCN(S(=O)(=O)c2c(C)noc2/C=C/c2ccc(C)cc2)CC1`, the survival was 52% (active).

Turning to `COc1cc(C(=O)N(Cc2cccnc2)c2nc3cc(C)c(C)cc3s2)cc(OC)c1OC`, the survival was 49%.

On to `Cc1ccc2nc(-c3cc(NC(=O)COc4ccc(C)c(C)c4)ccc3Cl)oc2c1`, for which the survival was 30% (active).

For the molecule `Cc1cccn2c(Nc3ccccc3)c(-c3ccc(N4CCOCC4)cc3)nc12`, the survival was 113%.

Regarding `CN(C)S(=O)(=O)N(CC(=O)NCCSCc1ccc(Cl)cc1Cl)c1ccccc1`, the survival was 47% (active).

In the case of `COc1ccc(-c2nc(CSCC(=O)N3CCN(c4ccc(OC)cc4)CC3)c(C)o2)cc1`, the survival is 77%.

For the molecule `Cc1cc(=O)[nH]c2nnc(SCC(N)=O)n12`, the survival was 69%.

`Cc1ccc(-n2ncc3c(N4CCCCCC4)ncnc32)cc1Cl`: the survival was 102%.

As for `C/C=N/NC(=O)c1ccccc1`, the survival was 93%.

In the case of `CCN1CCc2c(sc(NC(=O)c3ccc(S(=O)(=O)N(CCOC)CCOC)cc3)c2C(N)=O)C1`, the survival was 69%.

As for `COc1cccc(Nc2nc3cc(Cl)c(Cl)cc3nc2-n2nc(C)cc2C)c1`, the survival is 98%.

Take `Cc1cccc(CNC(=O)c2sc3ncnc(N(C)C4CCCCC4)c3c2C)c1`: the survival is 46% (active).

For `Cc1ccc(N(C)C(=O)CC(C)S(=O)(=O)c2ccc3c(c2)NC(=O)CO3)cc1` (stereo not drawn), the survival was 120%.

For the molecule `COc1ccc(-c2cn3c(n2)sc2cc(C(=O)NCC(C)c4ccccc4)ccc23)cc1` (stereo not drawn), the survival was 65%.

On to `Cc1ccccc1Nc1sc(C(=O)c2ccccc2)c(N)c1C(=O)NCc1ccc(Cl)cc1`, for which the survival is 100%.

With `CCCNC(=O)C1CCC(Cn2c(=O)c3sccc3n(CC(=O)N3CCC(C)CC3)c2=O)CC1` (stereo not drawn), the survival is 73%.

As for `COc1ccc(NC(=O)Cn2c(=O)c3cccn3c3ccccc32)cc1Cl`, the survival is 42% (active).

As for `CCN(CC)c1ncnc(Cl)c1Cc1ccc(OC)cc1`, the survival was 105%.

As to `CCOc1ccccc1NC(=O)Cn1nc2c3cc(F)ccc3n(Cc3cccc(C)c3)cc-2c1=O`, the survival is 72%.

On to `CCc1ccccc1NC(=O)N1CCN(c2cc(-c3noc(C)n3)ccc2C)CC1`, for which the survival is 134%.

For the molecule `CCOc1ccccc1NC(=O)CCNS(=O)(=O)c1cccc2nonc12`, the survival was 45% (active).

Consider `CSc1nsc(NC(=O)Nc2ccccc2C(F)(F)F)n1`, for which the survival was 13% (active).

For `O=C(c1ccco1)N1CCN(c2c3c(nc4cc(-c5cccc(F)c5)nn24)CCCC3)CC1`, the survival is 70%.

Turning to `COc1ccc(N2CC(NC(=O)CCCc3ccccc3)CC2=O)cc1` (stereo not drawn), the survival was 32% (active).

Turning to `Cc1ccc(Cl)cc1N1CCN(C(=O)Cn2cnc3onc(-c4ccc(F)cc4)c3c2=O)CC1`, the survival was 75%.

As for `Cc1cc(NC(c2nnc(-c3ccccc3)o2)c2ccccc2F)ccc1Br` (stereo not drawn), the survival was 40%.

On to `CCOC(=O)c1c(NC(=O)c2cc(-c3ccc(Cl)cc3)on2)sc2c1CCCC2`, for which the survival was 68%.

Consider `CCOc1ccc(N2CC(c3nc4ccccc4n3Cc3ccccc3F)CC2=O)cc1` (stereo not drawn), for which the survival is 103%.

For the molecule `CC(C)Sc1nc2sc3c(c2c(=O)n1-c1ccccc1)CCCC3`, the survival was -3% (active).
